Here are results for 38 compounds from the supplement of paper PMC5641865, “A screen for kinase inhibitors identifies antimicrobial imidazopyridine aminofurazans as specific inhibitors of the Listeria monocytogenes PASTA kinase PrkA” (The Journal of Biological Chemistry, 2017).

Each structure is given as a SMILES string. ± gives the standard deviation of the averaged measurements.
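Also: End-point A600 read in BHI broth at 37 °C with 2% DMSO, inhibition computed as (1 − OD with compound plus ceftriaxone ÷ OD with ceftriaxone only) × 100.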

The test system of this experiment is Listeria monocytogenes 10403S. The experiment can be described thus: growth inhibition relative to ceftriaxone-alone control; higher = stronger potentiation of ceftriaxone growth inhibition. The conditions noted are these: 10 µM; ceftriaxone 1 ug/ml; 12 h.
Regarding `CNC(=O)c1ccc(-c2cnc3ncc(Cc4ccc5ncccc5c4)n3n2)cc1F`, the growth inhibition worked out at 16.9 ± 8.9%.

With `CS(=O)(=O)CCNCc1ccc(-c2ccc3ncnc(Nc4ccc(OCc5ccccc5)c(C(F)(F)F)c4)c3c2)o1`, the growth inhibition was -5.15 ± 0.36%.

Consider `CN(C)c1cc2c(Nc3ccc4nc(Cc5ccccc5)[nH]c4c3)ncnc2cn1`, for which the growth inhibition was -14.1 ± 8.1%.

Consider `O=C(Nc1ccc(Oc2ccc3[nH]c(NC(=O)c4ccco4)nc3c2)cc1)Nc1cc(C(F)(F)F)ccc1F`, for which the growth inhibition was 9.02 ± 5.9%.

On to `O=C1NC(=O)/C(=C/c2ccc3c(c2)OC(F)(F)O3)S1`, for which the growth inhibition is 41.2 ± 7.3%.

In the case of `O=C1NC(=O)C(c2ccccc2[N+](=O)[O-])=C1Nc1ccc(O)c(Cl)c1`, the growth inhibition turned out to be 52.5 ± 49%.

For `CN(C)CCCn1c(-c2nonc2N)nc2cnccc21`, the growth inhibition is -5.31 ± 2.5%.

Consider `OCc1ccc(-c2nc(-c3ccc4c(c3)OCO4)c(-c3ccccn3)[nH]2)cc1`, for which the growth inhibition came out at 7.68 ± 2.9%.

As for `COC(=O)Nc1nc2cc(Oc3ccc(NC(=O)Nc4ccccc4)cc3)ccc2[nH]1`, the growth inhibition was 8.77 ± 1.8%.

In the case of `O=C(NCC1CC1)c1ccc(-c2cccc(C(=O)NC3CC3)c2)cc1`, the growth inhibition was -0.0355 ± 1.1%.

Turning to `COc1ccc2ncnc(Nc3ccc(OCc4ccccc4)cc3)c2c1`, the growth inhibition was determined as 1.99 ± 13%.

In the case of `CN1CCC(n2cnc(-c3ccc(F)cc3)c2-c2ccnc(NCCO)n2)CC1`, the growth inhibition is -2.88 ± 2.5%.

In the case of `NS(=O)(=O)c1ccc(Nc2cc(-c3ccc(O)c(F)c3)n[nH]2)cc1`, the growth inhibition was 10.1 ± 4.6%.

On to `CC(C)COC(=O)c1ccc2c(c1)/C(=C/Nc1ccc(S(N)(=O)=O)cc1)C(=O)N2`, for which the growth inhibition is -6.41 ± 14%.

Turning to `Cc1cc(O)cc(C)c1/C=C/c1cncc(C(N)=O)c1`, the growth inhibition is -0.223 ± 2.4%.

Consider `Fc1ccc(-c2nn3ncccc3c2-c2ccnc(Nc3ccc4c(c3)OCCO4)n2)cc1`, for which the growth inhibition is -7.99 ± 5.2%.

As to `FC(F)(F)c1ccc(Nc2nc3ccc(Oc4ccnc(-c5ncc(C(F)(F)F)[nH]5)c4)cc3[nH]2)cc1` [Raf265 Derivative], the growth inhibition was determined as 49.3 ± 21%.

Take `O=C1Nc2ccc(C(=O)c3ccco3)cc2C1=Cc1cc(Cl)c(O)c(Cl)c1`: the growth inhibition worked out at 13.9 ± 4.5%.

Regarding `CC(=O)NCC(=O)N1[C@@H]2CC[C@H]1c1ccc(Nc3ncc(C(F)(F)F)c(NC4CCC4)n3)cc12`, the growth inhibition amounted to 52 ± 46%.

As to `CC(C)CC(=O)Nc1n[nH]c2c1CN(C(=O)C1CCN(C)CC1)C2(C)C`, the growth inhibition was -44.3 ± 75%.

In the case of `C[C@@H](N)[C@H]1CC[C@H](C(=O)Nc2ccncc2)CC1`, the growth inhibition was found to be 24.6 ± 17%.

Take `Cn1cc(C2=C(c3ccc(Cl)cc3Cl)C(=O)NC2=O)c2ccccc21`: the growth inhibition is 19.5 ± 33%.

As to `COc1ccc(-c2ccc3ncc4c(c3c2)n(-c2ccc(N3CCNCC3)c(C(F)(F)F)c2)c(=O)n4C)cn1`, the growth inhibition worked out at 28.5 ± 9.7%.

As for `COc1cccc(Nc2nccc(-c3cnn4ncccc34)n2)c1`, the growth inhibition is -2.59 ± 1.4%.

As for `CS(=O)(=O)Nc1ccc(-c2cc(-c3ccccc3)cc(C(N)=O)c2N)cc1`, the growth inhibition stood at 29.1 ± 20%.

For `CCC[C@H](NC(=O)/C(C#N)=C/c1cccc(Br)n1)c1ccccc1`, the growth inhibition came out at 99.32 ± 0.54%.

Take `CC1=C(C(=O)Nc2ccc3[nH]ncc3c2)C(c2ccc(F)cc2)NC(=O)N1` (stereo not drawn): the growth inhibition worked out at 2.29 ± 1.7%.

As for `CCn1c(-c2nonc2N)nc2cncc(C(=O)NCCNC)c21`, the growth inhibition is -6.44 ± 0.39%.

For `Oc1cccc(-c2nc(N3CCOCC3)c3oc4ncccc4c3n2)c1`, the growth inhibition was determined as 22.4 ± 24%.

Take `CN(C)Cc1cccc(N/C(=C2\C(=O)Nc3cc(C(N)=O)ccc32)c2ccccc2)c1`: the growth inhibition amounted to 8.63 ± 3.3%.

In the case of `NS(=O)(=O)c1ccc(N/N=C2\C(=O)Nc3ccc(C(=O)NCCc4c[nH]cn4)cc32)cc1`, the growth inhibition turned out to be 14.1 ± 4.2%.

For `C[C@@H]1COC(Nc2ccc3ncnc(Nc4ccc(OCc5nccs5)c(Cl)c4)c3c2)=N1`, the growth inhibition stood at 70.8 ± 5%.

For the compound `CCN1CCN(Cc2ccc(-c3cc4c(N[C@H](C)c5ccccc5)ncnc4[nH]3)cc2)CC1`, the growth inhibition turned out to be 22.1 ± 4.2%.

Regarding `CCn1c(-c2nonc2N)nc2c(C#CC(C)(C)O)nc(OCCNC)cc21`, the growth inhibition was found to be 41.3 ± 18%.

With `S=C(NCc1ccc2c(c1)OCO2)N1CCN(c2ncnc3c2oc2ccccc23)CC1` [Amuvatinib (MP-470)], the growth inhibition came to 11.7 ± 22%.

Turning to `CCCN(CCS(C)(=O)=O)Cc1ccc(-c2ccc3ncnc(Nc4ccc(OCc5cccc(F)c5)c(Cl)c4)c3c2)o1`, the growth inhibition was -7.09 ± 4.2%.

Turning to `COc1cccc2cc(-c3nc([C@H]4CC[C@H](C(=O)O)CC4)n4ncnc(N)c34)[nH]c12`, the growth inhibition turned out to be 16.8 ± 14%.

Consider `Nc1nccc(-c2c(-c3ccc(F)cc3)ncn2C2CCNCC2)n1`, for which the growth inhibition came out at 2.49 ± 6.8%.
